ABCB6 inh MLPCN = human ABCB6 transporter inhibition; fluorescence ratio to DMSO, % at 10 µM; Q9NP58; K562-ABCB6 porphyrin accumulation, flow cytometry, 1 h; hits give low values; hit rate 0.19% among 360,000;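 active means fluorescence ratio to DMSO below 75%, the collection mean minus 3 SD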;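 further: signal is porphyrin accumulated inside mitochondria; lower ratio means ABCB6 inhibition with less porphyrin fluorescence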
Target sequence (Q9NP58 whole entry, looked up): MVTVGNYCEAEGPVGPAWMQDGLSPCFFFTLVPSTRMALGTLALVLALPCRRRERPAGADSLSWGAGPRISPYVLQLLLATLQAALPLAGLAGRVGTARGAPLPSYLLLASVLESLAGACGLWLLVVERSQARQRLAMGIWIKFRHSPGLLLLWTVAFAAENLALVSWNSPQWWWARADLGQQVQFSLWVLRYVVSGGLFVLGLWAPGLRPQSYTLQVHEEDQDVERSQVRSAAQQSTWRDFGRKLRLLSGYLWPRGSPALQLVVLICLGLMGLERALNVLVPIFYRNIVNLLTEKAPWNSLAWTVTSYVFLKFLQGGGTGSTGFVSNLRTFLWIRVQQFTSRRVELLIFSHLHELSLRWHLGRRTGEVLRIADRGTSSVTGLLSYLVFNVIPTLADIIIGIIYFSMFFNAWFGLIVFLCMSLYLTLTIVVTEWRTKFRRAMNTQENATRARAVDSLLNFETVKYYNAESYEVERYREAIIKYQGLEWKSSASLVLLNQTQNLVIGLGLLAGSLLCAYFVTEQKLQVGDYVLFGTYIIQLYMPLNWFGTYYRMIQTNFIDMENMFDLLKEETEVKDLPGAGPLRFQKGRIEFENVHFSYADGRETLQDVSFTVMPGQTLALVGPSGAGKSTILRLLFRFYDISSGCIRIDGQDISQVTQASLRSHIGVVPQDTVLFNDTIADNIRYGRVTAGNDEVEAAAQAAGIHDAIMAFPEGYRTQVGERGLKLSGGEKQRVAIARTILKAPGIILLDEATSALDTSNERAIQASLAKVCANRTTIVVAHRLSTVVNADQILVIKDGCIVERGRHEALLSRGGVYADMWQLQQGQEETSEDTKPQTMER
Cardio protect = modulators protecting cardiomyocytes from myocardial damage; H9c2 cardiomyocytes, H2O2 injury protection, ATPLite, 2 h; protection from H2O2 cell death, % at 20 µM; hit rate 0.63% among 360,000;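 active means compounds giving at least 50% protection of heart cells from peroxide-induced death in the single-dose screen, raw or plate-pattern-corrected value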
Myeloid diff 2 = myeloid differentiation induction; calls only at 10 µM; hit rate 1% among 360,000; ER-HoxA9 myeloid progenitors, lysozyme-GFP differentiation, flow cytometry;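 active means normalized GFP-positive differentiation at or above the plate's own cutoff, the solvent-only control mean plus 3 SD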;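 further: cells exposed to compound for four days before flow analysis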
beta cell repl = MIN6 beta-cell proliferation induction; MIN6 cells proliferation, ATPlite luminescence, 48 h; cells starved in 0.2% serum; 100% = growth in 10% serum; proliferation, % at 10 µM; hit rate 0.29% among 330,000; AID 2380;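 active means compounds whose signal lies at least 3.5 SD above the mean of all wells on their plate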
hiPSC survival = enhancers of human iPSC single-cell survival; hiPSC single-cell survival, ATPlite luminescence; 100% = ROCK inhibitor wells, 0% = DMSO; survival enhancement, % at 20 µM; hit rate 0.044% among 360,000; AID 602274; in the data active means survival enhancement above about 18%;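 further: cells exposed to compounds for 16 hours before the ATP read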
Hits are given with their value; – = inactive; ? = inconclusive; · = no result shown; + = active, no number. Hits are enriched below; roughly 2.2% of the tested compounds scored in any of these assays.

SMILES	ABCB6 inh MLPCN	Cardio protect	Myeloid diff 2	beta cell repl	hiPSC survival
CC(=O)C1=C(C)NC(SCC(=O)c2ccc(Cl)c(Cl)c2)=C(C#N)C1c1ccco1 (centres undefined)	–	–	+	–	–
COC(=O)c1ccc(C2Nc3ccccc3NC3=C2C(=O)CC(C)(C)C3)cc1 (centres undefined)	–	–	–	–	–
COc1ccc(CCNC(=O)CC2Nc3cc(C)c(C)cc3NC2=O)cc1OC (centres undefined)	–	–	–	–	–
Cc1cccc(N2CCN(CC(=O)Nc3ccc(S(=O)(=O)N4CCOCC4)cc3)CC2)c1C	–	–	+	–	–
COCCCn1c(=N)c(C(N)=S)cc2c(=O)n3cccc(C)c3nc21	–	–	–	–	–
Oc1cccc(/C=N/NC(=S)NCCN2CCOCC2)c1O	–	49	–	–	–
Cc1ccc(CN(C(=O)CNC(=O)c2cccs2)C(C(=O)NCC2CCCO2)c2ccccc2)cc1 (centres undefined)	–	91	–	–	–
COc1ccc(CCC(=O)NC(C)C)cc1	–	–	+	–	–
O=C(NCc1c(F)cccc1F)c1cc(COc2c(F)cccc2F)on1	–	–	–	–	–
CC(=O)Nc1ccc(S(=O)(=O)NNC(=O)NC23CC4CC(CC(C4)C2)C3)cc1	–	–	?	–	–
Cc1ccc(OCC(=O)N2CCN(S(=O)(=O)c3ccccc3[N+](=O)[O-])CC2)cc1	–	–	–	–	–
O=C(CCc1nc2ccccc2c(=O)[nH]1)NCC(=O)Nc1ccc(F)c(F)c1	–	59	–	–	–
C[C@H](CO)N1C[C@H](C)[C@H](CN(C)Cc2cncnc2)Oc2ncc(C#CC3(O)CCCC3)cc2C1=O	–	–	–	·	–
CN1CCC(N(C)C(=O)CCc2nc3ccccc3c(=O)[nH]2)CC1	–	77.6	–	–	–
COc1ccc(OC)c(CNc2ccc3c(c2)CCC3)c1	–	–	+	–	–
COc1ccc(C(=O)N2CCN(C(=O)C3COc4ccccc4O3)CC2)cc1 (centres undefined)	–	–	–	–	–
CCn1ncc2c1C(=O)NC1c3ccccc3C(=O)N21 (centres undefined)	–	59	–	–	–
Cc1nc2ccccc2n1CC(O)Cn1c2ccccc2c2ccccc21 (centres undefined)	–	–	+	–	–
COc1ccc(NC(=O)CCNS(=O)(=O)c2ccc3c(c2)c(=O)n(C)c(=O)n3C)c(OC)c1	–	–	+	–	–
Cc1ccc(NC(=O)CCc2nnc3ccc(N4CCC5(CC4)OCCO5)nn23)nc1	–	–	?	–	–
CC(C)c1nc(SCC(=O)N2CCCCCC2)c2c(=O)n(C)c(=O)n(C)c2n1	–	–	–	–	–
Cc1c(-c2ccc(Br)cc2)[n+](=O)c2c(n1[O-])CCCCC2	–	–	–	–	–
CC1=C(C(=O)OCC2CCCO2)C(c2ccsc2)C2=C(CC(C)(C)CC2=O)N1 (centres undefined)	–	–	–	–	–
OC(c1ccco1)c1nc(-c2ccc(F)c(Cl)c2)cs1 (centres undefined)	–	–	–	·	–
CCOC(=O)c1cccc(Nc2nc(-c3cccnc3)nc3ccccc23)c1	–	55	+	–	–
SMILES	ABCB6 inh MLPCN	Cardio protect	Myeloid diff 2	beta cell repl	hiPSC survival
Cc1ccc(-c2nnc(SCC(=O)N3CCN(c4ccccc4)CC3)o2)cc1	–	–	–	–	–
O=C(CN1C(=O)C2CC=CCC2C1=O)Nc1nc(-c2ccc(F)c(F)c2)cs1 (centres undefined)	–	82	–	–	–
Cc1ccc[n+](CC(=O)/C=C2\N(C)c3ccccc3C2(C)C)c1	–	–	–	–	–
Cc1ccc(N2CCN(C(=S)c3ccc(-c4ccccc4[N+](=O)[O-])o3)CC2)cc1	–	–	–	–	–
COc1ccc2c(c1)OC[C@H]1[C@H]2N2C(=O)c3cc(Cl)ccc3NC(=O)[C@@]2(C)[C@H]1c1ccccc1	–	–	–	–	–
COc1ccc(-c2sc3cc(OC)ccc3c2-c2ccc(OCCN3CCCCC3)cc2)cc1	–	·	+	·	–
CCCCn1c(N)c(Br)c(=O)[nH]c1=O	–	55	–	–	–
COC(=O)CC(c1ccc(F)cc1)n1c(C)ccc1C (centres undefined)	–	–	–	–	–
Cc1cc(=O)oc2cc(OCC(=O)N/N=C/c3cc([N+](=O)[O-])ccc3O)ccc12	–	55	·	·	–
COCCOC(=O)N/C=C\c1nc2ccccc2c(=O)[nH]1	–	65	–	–	–
Cc1c(CCC(=O)O)c(=O)oc2cc3occ(-c4ccc(Br)cc4)c3cc12	–	–	+	–	–
N#Cc1cc(C(=O)c2cc(F)ccc2O)cn(-c2nccs2)c1=O	–	–	+	–	–
CCc1ccc2nc(SCC(=O)Nc3ccccc3N3CCOCC3)c(C#N)cc2c1	–	–	+	–	–
Cc1ccc(NC(=O)CCCC(=O)O)c(Br)c1	–	–	–	–	–
CC(=O)Nc1cc[n+](C(C)C(=O)c2ccccc2)cc1 (centres undefined)	–	–	–	–	–
CCCN1Cc2cccc(C(N)=O)c2C1=O	–	59	–	–	–
COc1nc(Nc2cccc([N+](=O)[O-])c2)nc(OC)n1	–	–	–	–	–
COc1ccc(CCNc2ccc(S(N)(=O)=O)cn2)cc1	–	–	–	–	–
COc1cc(/C=N/NC(=O)c2ccccc2)ccc1O	–	–	–	–	–
Cc1ccc(NS(=O)(=O)c2ccc3c(c2)CC(=O)N3)c(C)c1	–	–	–	–	31
C#CCOc1nc(Nc2cccc([N+](=O)[O-])c2)nc(OCC#C)n1	–	56.0	–	–	–
C/C(=C\c1cccc(Cl)c1)C(=O)c1c(C)cc(C)[nH]c1=O	–	–	–	–	–
C=CCN1C(=O)/C(=C/c2ccc(O)c(OC)c2)S/C1=N/c1nccs1	–	51	–	–	–
COc1ccccc1-c1cc(C(=O)N/N=C/C=C/c2ccccc2[N+](=O)[O-])c2ccccc2n1	–	54	–	–	–
CC(=O)Nc1ccc(/C=C/c2ccc3cccc([N+](=O)[O-])c3n2)cc1	–	–	+	–	–
SMILES	ABCB6 inh MLPCN	Cardio protect	Myeloid diff 2	beta cell repl	hiPSC survival
CC(=O)NCc1ccc(-c2csc(NC(=O)CCc3nc4ccccc4c(=O)[nH]3)n2)s1	–	90	–	–	–
CC(C)C12CN3CC(C(C)C)(CN(C1)C3c1ccc3c(c1)OCO3)C2=O (centres undefined)	–	–	–	–	–
Cc1nc(/C=C/c2ccccc2)cc(/C=C/c2ccccc2)n1	–	–	–	–	–
CC(C)C/C=C1\CCc2c([nH]c3ccccc23)C1=O	–	–	–	–	–
C=C[C@@H]1c2cc(C)ccc2N(S(=O)(=O)c2ccc(C)cc2)[C@H](c2ccc(OC(C)=O)cc2)C1(C#N)C#N	–	–	+	–	–
COc1cc(C(=O)OC(C)C(=O)Nc2ccc3c(c2)OCCO3)cc(OC)c1OC (centres undefined)	–	–	–	–	–
